NadD inh = NadD (S. aureus) enzyme inhibition. AID 602399. 360,000 compounds, 0.78% hits. purified NadD enzyme, colorimetric absorbance read-out. inhibition, % at 20 µM; in the data active = inhibition above about 26%
rCAG RNA binder = binds r(CAG) RNA repeats; AID 651821; inhibition, % at 3 µM; r(CAG) RNA repeat, TO-PRO-1 dye displacement fluorescence; 370,000 compounds, 1.3% hits;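 active = inhibition above the plate cutoff, the mean of all test compounds on that plate plus 3 SD, cut at about 35% in these data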;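 also: 0% = DMSO alone and 100% = 100 µM mitoxantrone as full dye displacement; higher means more dye released from RNA so lower well fluorescence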
FAS TE block = blocks the thioesterase domain of human fatty acid synthase; P49327; recombinant FAS-TE, OMFH fluorogenic substrate, fluorescence endpoint; inhibition, % at 15 µM; 360,000 compounds, 0.67% hits; AID 602261;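 active = compounds whose normalised, plate-corrected inhibition of enzyme fluorescence in the single-dose primary screen is 50% or more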;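 also: 0% = DMSO with enzyme and 100% = substrate without enzyme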
Target sequence (P49327 whole entry, looked up, the tested form may be a part): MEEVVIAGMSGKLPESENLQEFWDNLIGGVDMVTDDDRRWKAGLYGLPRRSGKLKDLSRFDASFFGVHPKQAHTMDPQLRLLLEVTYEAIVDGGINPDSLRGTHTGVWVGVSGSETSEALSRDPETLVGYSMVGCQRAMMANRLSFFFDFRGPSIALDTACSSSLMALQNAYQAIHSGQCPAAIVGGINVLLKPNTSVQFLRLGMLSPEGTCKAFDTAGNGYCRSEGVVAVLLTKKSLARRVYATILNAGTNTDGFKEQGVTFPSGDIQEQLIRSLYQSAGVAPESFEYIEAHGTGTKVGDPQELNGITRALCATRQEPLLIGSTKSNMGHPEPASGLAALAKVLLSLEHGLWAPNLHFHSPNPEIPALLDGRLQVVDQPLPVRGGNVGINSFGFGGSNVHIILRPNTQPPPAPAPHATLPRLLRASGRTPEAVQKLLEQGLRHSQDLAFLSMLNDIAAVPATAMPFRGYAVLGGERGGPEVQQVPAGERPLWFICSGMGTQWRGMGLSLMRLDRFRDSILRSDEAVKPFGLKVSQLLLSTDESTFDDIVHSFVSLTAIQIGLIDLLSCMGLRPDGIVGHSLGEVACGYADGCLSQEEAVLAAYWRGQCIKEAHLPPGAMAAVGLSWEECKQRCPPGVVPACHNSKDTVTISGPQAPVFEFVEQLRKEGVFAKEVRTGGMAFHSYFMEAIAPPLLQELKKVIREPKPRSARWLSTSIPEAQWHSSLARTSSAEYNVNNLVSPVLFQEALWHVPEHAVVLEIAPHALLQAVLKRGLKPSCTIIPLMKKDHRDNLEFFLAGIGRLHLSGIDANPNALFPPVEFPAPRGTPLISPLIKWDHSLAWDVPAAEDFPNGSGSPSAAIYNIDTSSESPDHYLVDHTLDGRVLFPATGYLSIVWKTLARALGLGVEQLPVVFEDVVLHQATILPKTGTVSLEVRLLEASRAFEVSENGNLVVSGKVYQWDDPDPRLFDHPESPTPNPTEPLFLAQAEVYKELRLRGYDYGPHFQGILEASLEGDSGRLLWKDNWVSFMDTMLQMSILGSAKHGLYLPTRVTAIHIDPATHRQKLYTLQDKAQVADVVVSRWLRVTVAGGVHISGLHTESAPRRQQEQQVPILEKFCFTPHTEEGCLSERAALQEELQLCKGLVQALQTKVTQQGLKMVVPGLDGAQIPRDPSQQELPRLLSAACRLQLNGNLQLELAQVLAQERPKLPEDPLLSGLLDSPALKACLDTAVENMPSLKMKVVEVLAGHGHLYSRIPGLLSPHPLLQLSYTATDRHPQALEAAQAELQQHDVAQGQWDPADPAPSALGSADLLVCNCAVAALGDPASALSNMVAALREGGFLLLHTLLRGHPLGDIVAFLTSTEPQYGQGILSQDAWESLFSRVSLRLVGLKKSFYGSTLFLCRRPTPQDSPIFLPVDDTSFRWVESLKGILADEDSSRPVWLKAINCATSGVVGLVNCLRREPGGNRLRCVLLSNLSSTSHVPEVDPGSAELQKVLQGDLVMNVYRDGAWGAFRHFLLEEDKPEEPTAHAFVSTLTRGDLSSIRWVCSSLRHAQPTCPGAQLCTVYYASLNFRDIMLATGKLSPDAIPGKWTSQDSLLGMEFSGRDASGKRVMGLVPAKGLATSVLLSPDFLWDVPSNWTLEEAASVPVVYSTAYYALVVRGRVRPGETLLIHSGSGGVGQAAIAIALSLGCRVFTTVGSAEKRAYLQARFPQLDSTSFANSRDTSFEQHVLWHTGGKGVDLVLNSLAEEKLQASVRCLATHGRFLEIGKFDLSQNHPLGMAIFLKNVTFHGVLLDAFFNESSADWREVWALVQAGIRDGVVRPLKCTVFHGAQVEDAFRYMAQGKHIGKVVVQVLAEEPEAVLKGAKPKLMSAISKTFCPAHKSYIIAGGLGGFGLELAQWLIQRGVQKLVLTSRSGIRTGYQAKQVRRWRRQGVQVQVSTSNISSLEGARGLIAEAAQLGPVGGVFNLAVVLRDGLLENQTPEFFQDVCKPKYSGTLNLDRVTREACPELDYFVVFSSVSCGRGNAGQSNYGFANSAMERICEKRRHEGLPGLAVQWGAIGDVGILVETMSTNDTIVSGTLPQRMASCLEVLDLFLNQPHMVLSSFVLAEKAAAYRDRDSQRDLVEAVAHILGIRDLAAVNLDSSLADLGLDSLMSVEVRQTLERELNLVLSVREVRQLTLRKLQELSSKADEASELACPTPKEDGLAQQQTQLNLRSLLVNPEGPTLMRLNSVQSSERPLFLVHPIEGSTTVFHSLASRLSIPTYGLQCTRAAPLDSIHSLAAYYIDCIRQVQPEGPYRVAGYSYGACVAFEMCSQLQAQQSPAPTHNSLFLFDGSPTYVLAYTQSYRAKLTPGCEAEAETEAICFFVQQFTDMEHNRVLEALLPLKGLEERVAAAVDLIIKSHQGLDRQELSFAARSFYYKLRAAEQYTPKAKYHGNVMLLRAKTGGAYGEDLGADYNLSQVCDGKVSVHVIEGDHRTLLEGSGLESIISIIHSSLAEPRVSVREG
NR3A LBD binder = modulators (binders) of human NR3A ligand-binding domain; NR3A LBD differential scanning fluorimetry, Tm shift; 0% = protein alone, 100% = glycine-bound protein; Tm shift relative to glycine control, % at 25 µM; 340,000 compounds, 2.5% hits;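 active = melting temperature shift of at least 10% of the positive control shift, at one fixed dose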
FAS-TE inh conf = FAS thioesterase (human) inhibition, confirmation; shares compounds with FAS TE block; recombinant FAS-TE, OMFH fluorogenic substrate, fluorescence; inhibition, % at 15 µM; 2,300 compounds, 45% hits;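 active = compounds inhibiting the enzyme by at least 50% at 15 µM in any one of the replicates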;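 also: 0% = enzyme with DMSO only and 100% = wells lacking enzyme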
* = called active by the depositor. Compounds with a hit are over-represented: about 4.3% of the library has one in this group of screens.

How did COc1cccc(-c2cc(C(=O)Nc3ccc([N+](=O)[O-])cn3)c3ccccc3n2)c1 do in these assays?
NadD inh: 14.7; rCAG RNA binder: 6.8; FAS TE block: 51.5*; NR3A LBD binder: -1.5; FAS-TE inh conf: 8.4

What do the screens show for `CC(=O)NC(=S)Nc1sc2c(c1C#N)CCCCC2`?
NadD inh: -1.7; rCAG RNA binder: 3.4; FAS TE block: 57.4*; NR3A LBD binder: -3.4; FAS-TE inh conf: 59.5*

How did Cc1ccc(NC(=O)/C(=C/C=C/c2ccccc2)NC(=O)c2ccccc2)cc1 do in these assays?
NadD inh: 11.2; rCAG RNA binder: 9.6; FAS TE block: 62.9*; NR3A LBD binder: -2.4; FAS-TE inh conf: 22.0

Results for c1coc(-c2nnc3n2N=C(c2ccc4c(c2)OCO4)CS3)c1 ?
rCAG RNA binder: 3.6

Results for COc1cc(OC)c(N2CC(C(=O)NCCC3=CCCCC3)CC2=O)cc1Cl (stereo unspecified) ?
NadD inh: 3.7; rCAG RNA binder: -2.0; FAS TE block: 61.4*; NR3A LBD binder: 1.1; FAS-TE inh conf: 66.8*

What do the screens show for `N#CC1(NC(=O)COC(=O)c2cc([N+](=O)[O-])ccc2N2CCCC2)CCCCC1`?
NadD inh: -4.2; rCAG RNA binder: 3.6; FAS TE block: 65.9*; NR3A LBD binder: -1.8; FAS-TE inh conf: 75.1*

What do the screens show for `COc1ccc2c(c1)C(=O)N1[C@H]3c4cc(Cl)ccc4OC[C@@H]3[C@H](c3ccccc3)[C@]1(C)C(=O)N2`?
NadD inh: 22.1; rCAG RNA binder: 17.8; FAS TE block: 64.3*; NR3A LBD binder: -3.3; FAS-TE inh conf: 45.0*

What do the screens show for `COc1ccccc1C(=O)NC1CCCCN(Cc2ccccc2C)C1=O` (stereo unspecified)?
rCAG RNA binder: -1.7

What do the screens show for `COc1ccc2c(CC(=O)OCC(=O)c3ccc(F)cc3)coc2c1`?
NadD inh: 7.2; rCAG RNA binder: 6.3; FAS TE block: -4.2; NR3A LBD binder: 18.9*

How did COc1ccccc1CC(=O)Nc1ccc(Cl)cc1C(=O)O do in these assays?
NadD inh: -2.1; rCAG RNA binder: 4.0; FAS TE block: -3.9; NR3A LBD binder: 3.4

How did Cc1ccc(Oc2nc(C(F)(F)F)nc3ccccc23)cc1 do in these assays?
NadD inh: -12.1; rCAG RNA binder: -1.5; FAS TE block: 19.3; NR3A LBD binder: -1.1

How did O=C1OCCN1C(=O)[C@H]1[C@H](c2ccc(F)cc2)C(c2ccc(F)cc2)=NN1c1ccc(Br)cc1 do in these assays?
NadD inh: 20.7; FAS TE block: 84.2*; NR3A LBD binder: -3.9; FAS-TE inh conf: 31.5

What do the screens show for `Cc1ccc(C2NC(c3ccc(C)cc3)C([N+](=O)[O-])C(C)(C)C2[N+](=O)[O-])cc1` (stereo unspecified)?
NadD inh: 4.1; rCAG RNA binder: 3.3; FAS TE block: 60.5*; NR3A LBD binder: 0.4; FAS-TE inh conf: 37.5

Results for O=C(CN1CCN(c2cccc(Cl)c2)CC1)Nc1ccc([N+](=O)[O-])cc1C(=O)Nc1ccccc1F ?
NadD inh: 10.5; rCAG RNA binder: 1.7; FAS TE block: 59.5*; NR3A LBD binder: -3.1; FAS-TE inh conf: 24.1

What do the screens show for `Cc1[nH][nH]c(=O)c1C(c1ccc(-c2cccc(Cl)c2)o1)c1c(C)[nH][nH]c1=O`?
NadD inh: 15.5; FAS TE block: 54.2*; NR3A LBD binder: -0.2; FAS-TE inh conf: 37.5

Results for Cc1ccc(C)c(NC(=S)NCCc2c[nH]c3ccccc23)c1 ?
NadD inh: -5.6; rCAG RNA binder: 3.2; FAS TE block: 8.4; NR3A LBD binder: 2.9

What do the screens show for `O=C(COc1ccccc1C(=O)O)Nc1cccc2ccccc12`?
NadD inh: -9.3; rCAG RNA binder: 4.6; FAS TE block: -9.5; NR3A LBD binder: 3.9

How did CCCCCCCCN1C(=O)[C@@H](CC(=O)NCCCN2CCCC2=O)C[C@@]2(C(=O)OC)C1=C[C@H](COCc1ccccc1)O[C@@H]2C do in these assays?
rCAG RNA binder: 3.9

What do the screens show for `CCOC(=O)C(=O)Nc1cc([N+](=O)[O-])ccc1C`?
NadD inh: -0.6; rCAG RNA binder: 0.4; FAS TE block: -4.5; NR3A LBD binder: -4.2

Results for N#Cc1cc(Oc2ccc(Cl)cc2)c(N2CCOCC2)cc1C#N ?
NadD inh: -1.3; rCAG RNA binder: 1.7; FAS TE block: 67.1*; NR3A LBD binder: 1.0; FAS-TE inh conf: 29.7*

Results for Cc1ccc(C2CC(c3cccs3)=NN2C(=O)CSc2nc(=O)n3cc(C)ccc3n2)cc1 (stereo unspecified) ?
NadD inh: 22.2; rCAG RNA binder: 5.1; FAS TE block: 50.7*; NR3A LBD binder: -1.7; FAS-TE inh conf: 40.5

Results for NNC(=O)c1cc(-c2ccc(N)cc2)nc2ccc(Br)cc12 ?
NadD inh: 5.2; rCAG RNA binder: 21.0; FAS TE block: -1.4; NR3A LBD binder: 18.1*

Results for Cc1nn(-c2ccccc2)c2c1C(c1ccc(O)c(O)c1)N1C(=N2)C(Nc2ccccc2)=Nc2ccccc21 (stereo unspecified) ?
NadD inh: 18.4; rCAG RNA binder: 18.2; FAS TE block: -3.7; NR3A LBD binder: 0.9

What do the screens show for `CCOC(=O)c1c(NC(C)=O)sc2c1CCC(C=NCCCN(CC)CC)=C2Sc1ccccc1`?
NadD inh: 10.3; FAS TE block: 55.9*; NR3A LBD binder: 1.0; FAS-TE inh conf: 38.1

How did Cc1ccn2c(=O)nc(SCC(=O)N3N=C(c4cccs4)CC3c3ccc(F)cc3)nc2c1 (stereo unspecified) do in these assays?
NadD inh: 27.4; rCAG RNA binder: 1.1; FAS TE block: 54.3*; NR3A LBD binder: 0.3; FAS-TE inh conf: 46.4*

Results for Cc1nn(C)cc1C(C(=O)NC1CCCCC1)N(C(=O)Cc1cccs1)c1ccc(C(C)C)cc1 (stereo unspecified) ?
NadD inh: 12.8; rCAG RNA binder: -7.6; FAS TE block: 60.9*; NR3A LBD binder: -1.6; FAS-TE inh conf: 59.3*

How did Cc1ccc(NC(=O)COc2nsnc2N2CCOCC2)cc1Cl do in these assays?
NadD inh: -6.1; rCAG RNA binder: -1.3; FAS TE block: 9.2; NR3A LBD binder: -8.1

What do the screens show for `C=CCN1[C@@H](CC(C)C)COc2cccc(N3CCCC3)c2S1(=O)=O`?
rCAG RNA binder: 0.9

How did Cc1cc(/C=C(\C#N)c2nc3ccccc3[nH]2)c(C)n1C do in these assays?
NadD inh: 9.3; rCAG RNA binder: 10.0; FAS TE block: -13.2; NR3A LBD binder: -13.4

What do the screens show for `Cc1ccc(C(=O)N/C(=C/c2ccc(-c3ccc([N+](=O)[O-])cc3)o2)C(=O)NCCCN(C)C)cc1`?
NadD inh: 2.0; rCAG RNA binder: 15.2; FAS TE block: 56.7*; NR3A LBD binder: -2.4; FAS-TE inh conf: 55.8*
